# An excerpt weighted towards active compounds, which were near 3.4% of everything screened.
# HSF1 inh: HSF1 inhibitors in luciferase reporter cells, primary screen, cell-based, NIH3T3, luminescence. NIH3T3-HGL HSE-luciferase, MG132-induced, luminescence 8 h; stronger effect = lower value. activity change, negative = inhibition, % at 7.5 µM (by protocol). actives 0.77% (n = 300,000);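 active = more than half of replicate wells show activity change below -50%, luminescence cut by over half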;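 note: luciferase reports HSF-1 transcriptional activity via heat shock element; 0% = median of DMSO wells and -100% = zero luminescence signal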
# SMARCA2 act: SMARCA2 (BRM) function activators, primary screen, cell-based, luminescence, high throughput; MG213 cells, MMTV-luciferase reporter, dexamethasone, overnight; activation, % at 9.1 µM; actives 1% (n = 370,000); AID 652017, 2013; in the data active = activation above about 7.8%;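 note: 0% = vehicle wells and 100% = reference activator wells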
# FXN GAA850 act: FXN promoter activators, primary screen, cell-based, luciferase luminescence, HEK293 lucGAA850; HEK293 lucGAA850 FXN promoter luciferase reporter, 24 h; percent of 10 µM SAHA response; AID 540364, 2011; actives 0.56% (n = 360,000); activation, % at 6 µM;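 active = activation above the average of all compounds screened plus 3 SD, cutoff fixed separately per campaign, cut at about 7.5% in these data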;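 note: 0% = DMSO wells and 100% = 10 µM SAHA wells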
# HSP90 inh: HSP90 inhibitors, primary screen, cell lysate, luminescence; Rabbit reticulocyte lysate, luciferase refolding luminescence, 3 h; inhibition, % at 5.6 µM; actives 0.91% (n = 290,000);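 active = inhibition above the screen-wide mean plus 3 SD, computed separately per campaign, cut at about 16% in these data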;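 note: 0% = DMSO wells and 100% = 60 µM geldanamycin wells; inhibitors lower the luminescence because luciferase stays unfolded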
# PG9 binder: binders of HIV-1 gp120 antibody PG9, primary screen, biochemical, TR-FRET; HIV-1 gp120 / PG9 antibody interaction; TR-FRET gp120-PG9 antibody binding; inhibition, % at 6.7 µM; actives 0.43% (n = 360,000); in the data active = inhibition above about 8.5%
# AI-2 QS mod: Vibrio harveyi AI-2 quorum sensing modulators, primary screen, JMH597 strain, luminescence/OD600 ratio; Vibrio harveyi JMH597 AI-2 luminescence/OD600 ratio, 9 h; stronger effect = lower value; strain lacks LuxN and CqsS sensors; 0 = neutral-control median; activity change, % at 7.5 µM; actives 0.4% (n = 300,000); in the data active = activity change below about -75%, passing the limit was not always enough;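 note: luminescence divided by OD600 gain over 9 h not by final OD600 alone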
# GAA30 FXN cntr: GAA30 FXN promoter activators, confirmation, counter-screen for GAA850 frataxin promoter activator project, cell-based, luminescence, HEK293, lucGAA30, triplicate | shares compounds with FXN GAA850 act | HEK293 lucGAA30 FXN promoter luciferase, 24 h; DMSO = 0%, 5 µM ipriflavone = 100% | activation, % at 6 µM | actives 66% (n = 1,900);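 active = mean activation above the mean of solvent-only control wells plus 3 SD, cut at about 22% in these data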;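 note: counterscreen of GAA850 promoter hits where activity marks nonselective or luminescence artifacts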
# GAA850 confirm: FXN GAA850 promoter activators in reporter cells, confirmation, cell-based, luminescence, HEK293 lucGAA850, triplicate | shares compounds with FXN GAA850 act | activation, % at 6 µM | HEK293 lucGAA850 FXN promoter luciferase reporter, 24 h; 100% = activation by SAHA | actives 86% (n = 1,900) | AID 588351, 2011;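 active = mean activation above a set limit taken from the primary screen, cut at about 8% in these data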;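 note: 0% = DMSO wells and 100% = 10 µM SAHA wells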
# An asterisk follows results filed as active; nt = no result given.
SMILES,HSF1 inh,SMARCA2 act,FXN GAA850 act,HSP90 inh,PG9 binder,AI-2 QS mod,GAA30 FXN cntr,GAA850 confirm
Cc1ccc(N=Nc2c(O)n(CN3CCOCC3)c3ccccc23)cc1,14.0,nt,7.7*,-4.1,nt,19.8,135.0*,50.2*
Cc1ccccc1NC(=O)[C@H]1CC(=O)O[C@@H]1c1ccccc1,nt,-1.8,nt,nt,nt,nt,nt,nt
COc1ccc(CCNC(=O)c2cc(-c3ccccc3)on2)cc1OC,3.6,2.0,10.5*,9.8,-1.1,36.8,62.5*,33.1*
Nc1nc2c(ncn2[C@@H]2O[C@H](C(=O)NCC3CCCCC3)[C@@H](O)[C@H]2O)c(=O)[nH]1,nt,-5.7,nt,nt,0.6,nt,nt,nt
CCOc1ccc(C(=O)CSc2nnc(SCc3ccc(Cl)cc3)s2)cc1,nt,-4.0,nt,nt,nt,nt,nt,nt
O=C(Cn1cnc2ccccc2c1=O)N1CCCCC1,nt,-2.8,nt,nt,nt,nt,nt,nt
COCCn1c(SCC(=O)Nc2ccccc2OC)nc2c([nH]c3ccccc32)c1=O,23.7,-1.8,8.0*,0.7,-1.2,9.1,14.1,7.9*
CCCCCCCCN1C(=O)[C@@H](CC(=O)NCCCOCCCC)C[C@@]2(C(=O)OC)C1=C[C@H](C(C)C)O[C@@H]2C1CC1,nt,-3.0,nt,nt,nt,nt,nt,nt
O=C(OC12CCCN(C1)/C(=C/c1cccnc1)C2)c1cccc(F)c1 (stereo not drawn),nt,-3.4,nt,nt,nt,nt,nt,nt
COC(=O)c1cc(-c2c(C)noc2C)c(=O)n2c1CCC2,nt,3.4,nt,nt,nt,nt,nt,nt
Cc1nn2c3ccccc3nc2c2ccccc12,1.4,6.9,11.2*,-2.2,0.3,10.9,75.3*,31.0*
COc1ccc(OC)c(N/C(C)=C/C(=O)c2ccccc2)c1,-27.2,0.2,3.6,-1.8,0.5,-6.6,nt,nt
CN1/C(=C/C(=O)c2nc(S(C)(=O)=O)ncc2Cl)C(C)(C)c2ccccc21,-91.8*,nt,9.8*,1.2,nt,7.0,-108.9,-19.1
Cc1nc(NC(=O)c2oc3ccccc3c2C)sc1C(=O)N(C)C,17.9,4.1,7.8*,6.0,1.3,25.3,112.0*,36.3*
Cc1cc(NC(=O)NC2(C(F)(F)F)Oc3ccc(Cl)cc3O2)no1 (stereo not drawn),22.9,nt,17.9*,-4.3,nt,16.6,29.9*,14.6*
COc1cc2c(cc1OC)-c1cc(NC3CCCCCCC3)nc(=O)n1CC2,-4.9,4.0,8.1*,-1.4,-0.2,43.4,14.8,12.8*
N#Cc1c(N)nc(SCc2ccncc2)c(C#N)c1-c1cccs1,-67.6*,-7.2,9.9*,-1.7,-0.1,37.5,-8.2,6.1
N#CC(c1ccccc1)(c1ncc(C(F)(F)F)cc1Cl)N1CCOCC1 (stereo not drawn),-0.7,-0.3,11.4*,-0.6,-0.5,22.9,26.0*,9.1*
Nc1ccc2c(c1)C(=NO)c1cc([N+](=O)[O-])ccc1-2,nt,-6.1,12.7*,nt,-2.8,nt,78.5*,34.5*
COc1ccc(S[C@]2(C(=O)N(C)C)CC(=O)N(S(=O)(=O)c3ccc(F)cc3)[C@@H]2c2ccc(OC)cc2)cc1,nt,-3.7,nt,nt,nt,nt,nt,nt
O=C1C2CC=C(Cl)CC2C(=O)N1CNc1ccccn1 (stereo not drawn),-8.0,-0.1,2.3,1.6,-0.4,20.3,nt,nt
COc1ccc(CCNC(=O)C(=O)NCC2OCCN2S(=O)(=O)c2ccc(OC)c(OC)c2)cc1OC (stereo not drawn),-8.4,3.0,1.5,0.3,0.0,13.6,nt,nt
COC(=O)[C@]12C[C@H](CC(=O)N3CCCCC3)C(=O)N(Cc3ccco3)C1=C[C@H](C1CCCC1)O[C@@H]2C,nt,-0.1,nt,nt,nt,nt,nt,nt
Cc1cn2c(=O)c3ncn(C4OC(CO)C(O)C4O)c3n(C)c2n1 (stereo not drawn),nt,0.1,nt,nt,1.1,nt,nt,nt
O=C(/C=C/c1ccccc1[N+](=O)[O-])c1ccccc1Br,42.6,3.3,9.0*,6.0,-0.5,29.5,74.7*,42.9*
SMILES,HSF1 inh,SMARCA2 act,FXN GAA850 act,HSP90 inh,PG9 binder,AI-2 QS mod,GAA30 FXN cntr,GAA850 confirm
CCCC#C/C(CCC)=C1\c2ccccc2C(=O)N1c1ccccc1,nt,0.1,nt,nt,-2.3,nt,nt,nt
O=C(N/N=C/c1ccc2c(c1)OCO2)c1cccnc1,7.2,-0.1,0.1,-1.9,0.3,4.7,nt,nt
O=C(Nc1c(-c2ccccc2)[nH][nH]c1=O)c1ccco1,nt,-0.1,nt,nt,-3.8,nt,nt,nt
COc1ccc(Nc2nccc(-c3cccc(N)c3)n2)cc1,-10.3,4.7,13.1*,1.3,-1.1,-3.0,130.5*,100.4*
CC1=C(C(=O)N(C)C)CC(CC(=O)NCC2CCCCC2)C(=O)N1CCCN1CCCC1=O (stereo not drawn),nt,-3.4,-1.4,nt,-0.1,nt,nt,nt
COCCNC(=O)NC1(C(F)(F)F)Oc2ccc(Cl)cc2O1 (stereo not drawn),25.6,-4.9,14.9*,7.7,-2.0,-8.9,16.5,10.9*
Cc1ccc2nc(/C=C/c3cccc(F)c3)ccc2c1,10.7,5.2,9.5*,-2.5,-2.5,2.1,101.4*,30.1*
CCOC(=O)c1ccc2[nH]c3c(c2c1)CCCCC3=O,-8.4,2.5,8.1*,-3.2,-0.1,1.0,64.9*,25.1*
O=C(NCc1ccccc1)[C@H]1CCCN1C(=O)[C@H]1CCCN1C(=O)c1ccc(F)c(F)c1,nt,-3.6,nt,nt,-1.7,nt,nt,nt
COC[C@@H]1CCCN1c1ccc2c(c1)OCCCN(C1CC1)S2(=O)=O,nt,-0.7,nt,nt,nt,nt,nt,nt
COC(=O)C1=C(C)N(C)C(=NCc2ccc(OC)cc2)NC1c1cccc(F)c1 (stereo not drawn),nt,-1.9,nt,nt,-1.2,nt,nt,nt
COc1cc(OC)cc(C(=O)NCCN2C(=O)C3C4C=CC(C4)C3C2=O)c1 (stereo not drawn),nt,0.5,nt,nt,nt,nt,nt,nt
CCN1CCN(CCc2nc3cc([N+](=O)[O-])ccc3n2C)CC1,2.7,-3.2,1.4,-2.1,-0.7,12.4,nt,nt
